The compounds below were run on PDPK1.
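Further: kd values determined as follow-up on hits from a single-replicate KINOMEscan panel screen.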

| Compound | Kd [µM] |
| --- | --- |
| COc1cc2c(Nc3cccc(NC(=O)c4ccccc4)c3)ncnc2cc1OCCCN1CCOCC1 [GSK223810] | > 10 |
| CC(C)(C)OC(=O)NC1CCCN(c2cc(-c3ccc4c(N)n[nH]c4c3)nc(N)n2)C1 (stereo not shown) [GSK2286096] | 0.037 |
| CSc1ccc(NC2=C(c3ccccc3Cl)C(=O)NC2=O)cc1 [SB-342411] | > 10 |
| Nc1nc(-c2ccc3c(N)n[nH]c3c2)cc(N2CCCCC2)n1 [GSK2228768] | 0.54 |

From PMC5540273 (PLoS ONE, 2017)
